According to PubChem BioAssay (NCI):
The panel holds about 83,000 compounds, 20% with a hit somewhere; the sample as a whole holds those more often.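 The test compound was applied at a single concentration to cells in 96-well plates for 48 hours, and percent growth was recorded.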 A number with no mark means an inactive call. Activity calls are given as the source filed them. The calls were made as follows: active = growth percent below 10; inactive = the rest.

Each compound was assayed on A498 renal (assay: NCI-60 one-dose screen, 48 h (100 = growth as untreated, 0 = no growth, -100 = all killed)). Details: 10 µM.

| Structure (SMILES) | growth |
| --- | --- |
| CN(C)c1ccc(/C=C/C(=O)c2ccc(NC(=O)CN3C(=O)NC(C)(c4ccccc4)C3=O)cc2)cc1 (stereo not given) | 85.5% |
| O=C(O)CCCCCCCCCCN1C(=O)/C(=C/c2cnc(-c3ccccc3)s2)SC1=S | 99.8% |
| COc1ccc(-c2ccc(/C=N/NC(=O)c3[nH]c4ccc(Br)cc4c3-c3ccccc3)s2)cc1 | 131% |
| O=C1N/C(=N\c2nccs2)S/C1=C\c1cccs1 | 73.2% |
| O=C(CNc1nc(-c2ccccc2)cs1)Nc1ccccc1 | -4.95% (active) |
| COc1cc2c3c(n(CCCNC(C)C)c(=O)c2cc1OC)-c1nc2c(cc1C3=O)OCO2 | 81.9% |
| Cc1cccc(-c2nc(Nc3ccccc3C(=O)O)c3ccccc3n2)c1 | 47.6% |
| Oc1ccc(/C=C2\CCCc3cc4ccc(O)cc4[o+]c32)c(O)c1 | 130% |
| N#Cc1ccc(-c2nn(-c3ccc(C(=O)O)cc3)cc2CNc2ccc(Cl)cc2)cc1 | 111% |
| COc1ccc2nc(Cl)c(-c3cc(-c4ccccc4)nc(=S)[nH]3)cc2c1 | 87.7% |
| Cc1ccc(NC(=O)c2ccc(-n3c(=O)[nH]c4ccccc4c3=O)cc2)cc1 | 107% |
| Nc1nc(Nc2ccc(Cl)cc2)n(Cc2cccc(Br)c2)n1 | -49% (active) |
| O=c1c2ccccc2nc(COc2ccccc2)n1/N=C/c1ccc(N2CCOCC2)cc1 | 78.2% |
| Cn1c(O)c(N=Nc2nc(-c3cc4ccccc4oc3=O)cs2)c2cc(Br)ccc21 | 16.5% |
| O=c1nc(-c2ccccc2)cc(-c2cc3ccccc3nc2Cl)[nH]1 | 104% |
| C/C(=N\NC(N)=S)c1ccc(Nc2nc(SC(C)C)nc(-c3ccccc3)c2C#N)cc1 | 123% |
| COc1ccc(/C=C/C(=O)c2ccc(N3CCN(C)CC3)cc2)c(C(F)(F)F)c1 | 59.5% |
| Nc1n[nH]c2cccc(C#Cc3cccc(NC(=O)Nc4cc(C(F)(F)F)cc(C(F)(F)F)c4)c3)c12 | -17.4% (active) |
| O=C(Nc1ccc(Cl)c([N+](=O)[O-])c1)Nc1ccc(Cl)c([N+](=O)[O-])c1 | 20.1% |
| O=C(Nc1nc2ccc([N+](=O)[O-])cc2s1)Nc1cc(Cl)ccc1I | -16.8% (active) |
| O=C1CCC(N2Cc3cc(NC(=O)COc4ccccc4)ccc3C2=O)C(=O)N1 (stereo not given) | 75.1% |
| O=C(c1ccc(-n2c(=O)[nH]c3ccccc3c2=O)cc1)N1CCOCC1 | 116% |
| CN1CCc2c(sc3ncnc(N/N=C/c4cn(-c5ccccc5)nc4-c4ccc(Cl)cc4)c23)C1 | 94.1% |
| C=CC(=O)Nc1ccc(C(=O)/C=C/c2ccc(N(C)CCF)cc2)c(O)c1 | 17.5% |

Each compound was assayed on CCRF-CEM leukemia in the same assay as above. Details: 10 µM.

| Structure (SMILES) | growth |
| --- | --- |
| Cc1ccc(F)cc1N/C=c1\s/c(=C(\C#N)C(=O)Nc2ccccc2)n(-c2ccccc2)c1=O | 84.7% |
| COc1ccc([C@H]2C(C(=O)c3ccc(Cl)cc3)C3(N[C@@H]2c2ccccc2)C(=O)Nc2ccc(Cl)cc23)cc1 (stereo not given in full) | 21.9% |
| O=C1Nc2cc(-c3ccc(NC(=O)c4cccc([N+](=O)[O-])c4)cc3)ccc2/C1=C/c1ccc[nH]1 | 91.2% |
| CCCn1c(=O)c2[nH]c(-c3ccc(OCc4nc5ccc(F)cc5[nH]4)cc3)nc2n(CCC)c1=O | 44% |
| CCCS(=O)(=O)c1oc(-c2ccc(F)cc2)nc1S(=O)(=O)c1ccc(F)cc1 | -51.3% (active) |
| O=C(CSc1nnc(-c2c[nH]c3ccccc23)n1-c1ccccc1)Nc1ccc(C(=O)/C=C/c2ccc(Br)cc2)cc1 | 90.9% |
| CCOC(=O)C1=C(N)N(c2ccc(Cl)cc2)C2=C(C(=O)CC(C)(C)C2)C1c1ccc(N2CCOCC2)cc1 (stereo not given) | 100% |
| COc1ccc2[nH]cc(/C=N/Nc3ccc(Br)cn3)c2c1 | 11.2% |
| O/N=C(\CSc1nnc(-c2c[nH]c3ccccc23)n1-c1ccccc1)c1ccc(Cl)cc1 | -5.19% (active) |
| COc1ccc2[nH]c(O)c(N=NC(=O)COc3ccc(NC(=O)Nc4ccc(Cl)c(Cl)c4)cc3)c2c1 | 20.8% |
| C=C1CC[C@H](C(=C)C)[C@H]2C=C(C)C(=O)C3=C(C(=O)[C@@](C)(O)C3)[C@H]12 | -5.05% (active) |
| O=S(=O)(Nc1ncccn1)c1ccc(-n2c(-c3ccccc3)nc(-c3ccccc3)c2-c2ccccc2)cc1 | 75.7% |
| COc1cccc(/C=C2\N=C(C)N(CCc3ccc(S(N)(=O)=O)cc3)C2=O)c1 | 96.4% |
| CN(C)c1ccc(/C=C/C(=O)c2ccc(NC(=O)CN3C(=O)NC(C)(c4ccccc4)C3=O)cc2)cc1 (stereo not given) | 53.1% |
| COc1ccc(-c2ccc(/C=N/NC(=O)c3[nH]c4ccc(Br)cc4c3-c3ccccc3)s2)cc1 | 88% |
| O=C1N/C(=N\c2nccs2)S/C1=C\c1cccs1 | 19.1% |
| O=C(CNc1nc(-c2ccccc2)cs1)Nc1ccccc1 | 14.9% |
| COc1cc2c3c(n(CCCNC(C)C)c(=O)c2cc1OC)-c1nc2c(cc1C3=O)OCO2 | 5.05% (active) |

| Structure (SMILES) | growth |
| --- | --- |
| Cc1cccc(-c2nc(Nc3ccccc3C(=O)O)c3ccccc3n2)c1 | 17.8% |
| Oc1ccc(/C=C2\CCCc3cc4ccc(O)cc4[o+]c32)c(O)c1 | 39% |
| N#Cc1ccc(-c2nn(-c3ccc(C(=O)O)cc3)cc2CNc2ccc(Cl)cc2)cc1 | 77.5% |
| COc1ccc2nc(Cl)c(-c3cc(-c4ccccc4)nc(=S)[nH]3)cc2c1 | 64.5% |
| Cc1ccc(NC(=O)c2ccc(-n3c(=O)[nH]c4ccccc4c3=O)cc2)cc1 | 60.7% |
| Nc1nc(Nc2ccc(Cl)cc2)n(Cc2cccc(Br)c2)n1 | 4.65% (active) |
| O=c1c2ccccc2nc(COc2ccccc2)n1/N=C/c1ccc(N2CCOCC2)cc1 | 97.7% |
| Cn1c(O)c(N=Nc2nc(-c3cc4ccccc4oc3=O)cs2)c2cc(Br)ccc21 | 97.7% |
| O=c1nc(-c2ccccc2)cc(-c2cc3ccccc3nc2Cl)[nH]1 | -29.3% (active) |
| C/C(=N\NC(N)=S)c1ccc(Nc2nc(SC(C)C)nc(-c3ccccc3)c2C#N)cc1 | 76.3% |
| COc1ccc(/C=C/C(=O)c2ccc(N3CCN(C)CC3)cc2)c(C(F)(F)F)c1 | 27.3% |
| Nc1n[nH]c2cccc(C#Cc3cccc(NC(=O)Nc4cc(C(F)(F)F)cc(C(F)(F)F)c4)c3)c12 | -1.88% (active) |
| O=C(Nc1ccc(Cl)c([N+](=O)[O-])c1)Nc1ccc(Cl)c([N+](=O)[O-])c1 | 14.2% |
| O=C(Nc1nc2ccc([N+](=O)[O-])cc2s1)Nc1cc(Cl)ccc1I | -36.8% (active) |
| O=C1CCC(N2Cc3cc(NC(=O)COc4ccccc4)ccc3C2=O)C(=O)N1 (stereo not given) | 22.7% |
| O=C(c1ccc(-n2c(=O)[nH]c3ccccc3c2=O)cc1)N1CCOCC1 | 108% |
| CN1CCc2c(sc3ncnc(N/N=C/c4cn(-c5ccccc5)nc4-c4ccc(Cl)cc4)c23)C1 | 11.4% |
| C=CC(=O)Nc1ccc(C(=O)/C=C/c2ccc(N(C)CCF)cc2)c(O)c1 | 13.1% |
